For eleven molecules, residual activity results are on record in ChEMBL document CHEMBL2218924, “A broad activity screen in support of a chemogenomic map for kinase signalling research and drug discovery” (Biochem J, 2013).

Assay [1] concerns the target Tyrosine-protein kinase ABL1 (Homo sapiens) (UniProt P00519). The settings on record: at 1 µM.
For assay [2] the target is unchanged. The following applies: at 10 µM.
The target in assay [3] is Tyrosine-protein kinase ABL2 (Homo sapiens) (UniProt P42684). The settings on record: at 1 µM.
Chain of Tyrosine-protein kinase ABL2 (Homo sapiens) (P42684 whole entry): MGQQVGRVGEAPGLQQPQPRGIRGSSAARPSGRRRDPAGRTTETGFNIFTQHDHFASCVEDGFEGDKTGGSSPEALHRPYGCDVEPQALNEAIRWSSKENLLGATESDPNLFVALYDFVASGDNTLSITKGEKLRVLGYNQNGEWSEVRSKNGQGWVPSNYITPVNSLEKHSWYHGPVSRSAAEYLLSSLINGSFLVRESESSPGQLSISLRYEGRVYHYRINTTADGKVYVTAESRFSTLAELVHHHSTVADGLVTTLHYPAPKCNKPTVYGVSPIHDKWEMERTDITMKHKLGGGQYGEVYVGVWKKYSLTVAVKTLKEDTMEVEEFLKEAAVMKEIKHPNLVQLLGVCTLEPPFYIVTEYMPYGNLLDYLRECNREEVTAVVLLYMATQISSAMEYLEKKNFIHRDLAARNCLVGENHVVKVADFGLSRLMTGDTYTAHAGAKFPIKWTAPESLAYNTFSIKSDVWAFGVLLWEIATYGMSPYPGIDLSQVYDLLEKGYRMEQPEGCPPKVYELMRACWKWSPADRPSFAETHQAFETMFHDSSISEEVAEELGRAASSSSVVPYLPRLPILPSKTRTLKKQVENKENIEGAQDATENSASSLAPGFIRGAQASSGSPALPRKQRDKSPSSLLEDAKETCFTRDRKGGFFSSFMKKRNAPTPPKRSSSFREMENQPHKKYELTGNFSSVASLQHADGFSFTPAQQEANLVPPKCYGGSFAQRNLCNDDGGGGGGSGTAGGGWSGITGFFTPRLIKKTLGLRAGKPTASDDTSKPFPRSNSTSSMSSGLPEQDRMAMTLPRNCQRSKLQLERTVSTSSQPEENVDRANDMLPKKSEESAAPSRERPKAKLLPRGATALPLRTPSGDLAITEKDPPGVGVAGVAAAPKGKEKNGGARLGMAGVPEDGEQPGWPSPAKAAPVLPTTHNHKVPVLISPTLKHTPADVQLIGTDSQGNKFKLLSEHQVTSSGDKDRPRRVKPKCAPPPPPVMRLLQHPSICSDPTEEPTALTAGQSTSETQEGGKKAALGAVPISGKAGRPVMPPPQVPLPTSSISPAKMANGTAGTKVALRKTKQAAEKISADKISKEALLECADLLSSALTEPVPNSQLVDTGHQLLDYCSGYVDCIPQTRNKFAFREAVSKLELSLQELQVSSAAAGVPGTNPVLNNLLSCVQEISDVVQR
For assay [4] the target is unchanged. The settings on record: at 10 µM.
Assay [5] addresses T1, Aurora kinase A (Homo sapiens) (UniProt O14965).
T1 sequence (whole entry): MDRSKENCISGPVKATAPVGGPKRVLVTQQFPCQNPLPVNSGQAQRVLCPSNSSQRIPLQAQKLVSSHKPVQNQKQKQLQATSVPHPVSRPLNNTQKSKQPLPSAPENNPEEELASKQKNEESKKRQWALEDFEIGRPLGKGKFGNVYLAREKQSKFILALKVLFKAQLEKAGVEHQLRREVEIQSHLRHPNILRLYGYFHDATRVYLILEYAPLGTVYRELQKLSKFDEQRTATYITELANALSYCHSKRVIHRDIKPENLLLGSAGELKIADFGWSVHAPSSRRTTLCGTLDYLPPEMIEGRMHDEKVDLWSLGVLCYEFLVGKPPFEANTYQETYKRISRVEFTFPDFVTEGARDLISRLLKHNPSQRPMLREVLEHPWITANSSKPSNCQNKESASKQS
The following applies: at 1 µM.

In assay [6] the target is T1, Aurora kinase A (Homo sapiens). The following applies: at 10 µM.
The target in assay [7] is Aurora kinase B (Homo sapiens) (UniProt Q96GD4). The following applies: at 1 µM.
Chain of Aurora kinase B (Homo sapiens) (Q96GD4 whole entry): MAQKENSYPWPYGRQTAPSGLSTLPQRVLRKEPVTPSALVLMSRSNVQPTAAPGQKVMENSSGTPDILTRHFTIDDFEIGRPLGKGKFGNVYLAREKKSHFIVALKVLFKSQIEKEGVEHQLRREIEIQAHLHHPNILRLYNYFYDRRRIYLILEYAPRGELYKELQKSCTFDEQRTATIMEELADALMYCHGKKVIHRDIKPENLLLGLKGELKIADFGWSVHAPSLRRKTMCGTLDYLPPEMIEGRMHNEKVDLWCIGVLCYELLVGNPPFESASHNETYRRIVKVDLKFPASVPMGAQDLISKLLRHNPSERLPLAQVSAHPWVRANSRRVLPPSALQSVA
For assay [8] the target is unchanged. The following applies: at 10 µM.
The target in assay [9] is T2, Aurora kinase C (Homo sapiens) (UniProt Q9UQB9).
T2 sequence (whole entry): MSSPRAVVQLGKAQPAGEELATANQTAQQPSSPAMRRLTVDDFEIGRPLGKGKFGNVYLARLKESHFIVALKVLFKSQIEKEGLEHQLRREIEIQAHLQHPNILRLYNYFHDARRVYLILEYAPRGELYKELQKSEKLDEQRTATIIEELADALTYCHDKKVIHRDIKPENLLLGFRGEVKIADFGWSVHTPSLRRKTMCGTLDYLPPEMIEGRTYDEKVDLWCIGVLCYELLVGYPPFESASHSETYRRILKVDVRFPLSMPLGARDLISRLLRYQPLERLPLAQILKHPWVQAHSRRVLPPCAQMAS
The following applies: at 1 µM.

The target in assay [10] is T2, Aurora kinase C (Homo sapiens). The following applies: at 10 µM.
The target in assay [11] is Tyrosine-protein kinase receptor UFO (Homo sapiens) (UniProt P30530). The following applies: at 1 µM.
The target is the same in assay [12]. The following applies: at 10 µM.
Assay [13] deals with Protein-tyrosine kinase 6 (Homo sapiens) (UniProt Q13882). The following applies: at 1 µM.
Chain of Protein-tyrosine kinase 6 (Homo sapiens) (Q13882 whole entry, looked up): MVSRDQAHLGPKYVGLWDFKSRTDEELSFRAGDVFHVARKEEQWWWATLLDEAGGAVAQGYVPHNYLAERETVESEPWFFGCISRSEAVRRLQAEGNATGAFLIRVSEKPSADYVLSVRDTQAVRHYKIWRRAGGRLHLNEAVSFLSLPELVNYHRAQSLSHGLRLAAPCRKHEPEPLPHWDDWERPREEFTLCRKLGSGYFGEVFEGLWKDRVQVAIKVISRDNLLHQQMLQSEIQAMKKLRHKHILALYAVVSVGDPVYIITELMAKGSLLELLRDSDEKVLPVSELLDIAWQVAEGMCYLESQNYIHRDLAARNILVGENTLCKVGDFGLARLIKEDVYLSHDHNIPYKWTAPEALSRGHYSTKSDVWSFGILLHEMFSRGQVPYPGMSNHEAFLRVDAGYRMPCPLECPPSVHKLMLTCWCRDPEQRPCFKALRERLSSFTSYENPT
Assay [14] has the same target. The following applies: at 10 µM.
Assay [15] addresses Tyrosine-protein kinase BTK (Homo sapiens) (UniProt Q06187). The following applies: at 1 µM.
For assay [16] the target is unchanged. The settings on record: at 10 µM.
In assay [17] the target is T3, Mitogen-activated protein kinase kinase kinase 5 (Homo sapiens) (UniProt Q99683).
T3 sequence (whole entry): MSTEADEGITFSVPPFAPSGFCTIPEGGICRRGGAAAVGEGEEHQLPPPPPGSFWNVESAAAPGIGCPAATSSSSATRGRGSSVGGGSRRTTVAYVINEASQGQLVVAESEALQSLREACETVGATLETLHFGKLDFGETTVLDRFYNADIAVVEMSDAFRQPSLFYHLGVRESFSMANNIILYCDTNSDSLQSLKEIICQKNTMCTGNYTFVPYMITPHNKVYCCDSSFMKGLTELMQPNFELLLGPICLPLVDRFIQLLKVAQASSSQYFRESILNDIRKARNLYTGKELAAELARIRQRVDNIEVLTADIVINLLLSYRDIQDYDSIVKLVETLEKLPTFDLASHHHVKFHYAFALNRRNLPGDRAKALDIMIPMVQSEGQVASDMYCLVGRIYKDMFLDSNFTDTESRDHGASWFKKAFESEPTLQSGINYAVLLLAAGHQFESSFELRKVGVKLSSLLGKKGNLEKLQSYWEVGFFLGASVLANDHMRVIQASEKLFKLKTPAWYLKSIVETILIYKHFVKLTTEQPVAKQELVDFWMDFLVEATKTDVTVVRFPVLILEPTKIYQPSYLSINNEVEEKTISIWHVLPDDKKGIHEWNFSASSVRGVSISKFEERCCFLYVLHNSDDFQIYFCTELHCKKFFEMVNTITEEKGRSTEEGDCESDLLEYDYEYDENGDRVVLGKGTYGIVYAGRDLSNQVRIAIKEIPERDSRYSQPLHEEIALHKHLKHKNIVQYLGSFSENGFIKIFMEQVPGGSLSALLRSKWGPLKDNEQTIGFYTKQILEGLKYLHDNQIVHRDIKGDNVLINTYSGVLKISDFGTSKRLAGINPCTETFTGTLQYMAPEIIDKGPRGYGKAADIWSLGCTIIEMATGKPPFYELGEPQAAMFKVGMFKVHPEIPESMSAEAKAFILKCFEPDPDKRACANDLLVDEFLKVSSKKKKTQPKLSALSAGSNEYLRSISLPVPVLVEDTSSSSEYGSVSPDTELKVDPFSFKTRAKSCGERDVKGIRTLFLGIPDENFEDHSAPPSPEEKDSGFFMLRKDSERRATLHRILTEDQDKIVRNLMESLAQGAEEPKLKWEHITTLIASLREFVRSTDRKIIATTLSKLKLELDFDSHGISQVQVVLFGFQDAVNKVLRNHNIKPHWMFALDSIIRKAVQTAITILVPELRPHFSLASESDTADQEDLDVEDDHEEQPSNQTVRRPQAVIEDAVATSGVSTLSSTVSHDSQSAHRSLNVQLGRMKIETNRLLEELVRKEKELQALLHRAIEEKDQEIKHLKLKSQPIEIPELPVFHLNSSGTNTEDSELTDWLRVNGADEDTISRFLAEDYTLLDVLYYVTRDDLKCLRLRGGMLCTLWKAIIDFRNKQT
The following applies: at 10 µM.

The target in assay [18] is Tyrosine-protein kinase Blk (Homo sapiens) (UniProt P51451). The settings on record: at 1 µM.
Chain of Tyrosine-protein kinase Blk (Homo sapiens) (P51451 2-505 limits assumed): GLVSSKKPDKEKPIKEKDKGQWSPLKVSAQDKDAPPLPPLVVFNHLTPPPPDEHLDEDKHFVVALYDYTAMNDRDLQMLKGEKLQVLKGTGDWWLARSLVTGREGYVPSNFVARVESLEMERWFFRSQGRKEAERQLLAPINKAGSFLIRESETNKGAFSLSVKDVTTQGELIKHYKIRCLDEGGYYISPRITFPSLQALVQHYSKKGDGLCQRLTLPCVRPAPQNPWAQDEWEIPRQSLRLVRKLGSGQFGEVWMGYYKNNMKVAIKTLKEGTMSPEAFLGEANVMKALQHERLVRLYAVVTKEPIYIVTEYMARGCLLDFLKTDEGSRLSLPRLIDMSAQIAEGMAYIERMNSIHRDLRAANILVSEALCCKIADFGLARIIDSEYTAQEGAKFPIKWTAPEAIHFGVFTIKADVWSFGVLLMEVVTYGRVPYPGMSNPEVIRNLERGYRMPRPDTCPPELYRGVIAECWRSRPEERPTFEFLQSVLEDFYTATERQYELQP
Assay [19] has the same target. The settings on record: at 10 µM.

Chain of Tyrosine-protein kinase BTK (Homo sapiens) (Q06187 whole entry): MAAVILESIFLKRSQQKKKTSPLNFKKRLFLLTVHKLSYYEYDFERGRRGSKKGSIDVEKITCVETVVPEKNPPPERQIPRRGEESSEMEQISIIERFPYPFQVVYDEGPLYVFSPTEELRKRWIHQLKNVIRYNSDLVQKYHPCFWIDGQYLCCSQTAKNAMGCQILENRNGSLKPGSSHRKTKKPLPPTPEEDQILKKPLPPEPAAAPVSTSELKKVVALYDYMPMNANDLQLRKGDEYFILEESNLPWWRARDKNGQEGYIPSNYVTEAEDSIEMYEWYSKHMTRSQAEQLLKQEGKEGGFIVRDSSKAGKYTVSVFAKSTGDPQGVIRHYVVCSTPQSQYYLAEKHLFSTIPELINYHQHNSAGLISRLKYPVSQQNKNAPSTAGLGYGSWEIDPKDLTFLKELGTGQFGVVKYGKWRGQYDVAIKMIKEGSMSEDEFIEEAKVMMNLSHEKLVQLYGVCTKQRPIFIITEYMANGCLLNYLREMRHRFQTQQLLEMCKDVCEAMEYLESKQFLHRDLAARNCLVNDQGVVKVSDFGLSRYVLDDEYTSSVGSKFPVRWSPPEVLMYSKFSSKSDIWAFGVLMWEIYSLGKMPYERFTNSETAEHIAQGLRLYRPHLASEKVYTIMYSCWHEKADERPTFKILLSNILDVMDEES
Chain of Tyrosine-protein kinase ABL1 (Homo sapiens) (P00519 whole entry): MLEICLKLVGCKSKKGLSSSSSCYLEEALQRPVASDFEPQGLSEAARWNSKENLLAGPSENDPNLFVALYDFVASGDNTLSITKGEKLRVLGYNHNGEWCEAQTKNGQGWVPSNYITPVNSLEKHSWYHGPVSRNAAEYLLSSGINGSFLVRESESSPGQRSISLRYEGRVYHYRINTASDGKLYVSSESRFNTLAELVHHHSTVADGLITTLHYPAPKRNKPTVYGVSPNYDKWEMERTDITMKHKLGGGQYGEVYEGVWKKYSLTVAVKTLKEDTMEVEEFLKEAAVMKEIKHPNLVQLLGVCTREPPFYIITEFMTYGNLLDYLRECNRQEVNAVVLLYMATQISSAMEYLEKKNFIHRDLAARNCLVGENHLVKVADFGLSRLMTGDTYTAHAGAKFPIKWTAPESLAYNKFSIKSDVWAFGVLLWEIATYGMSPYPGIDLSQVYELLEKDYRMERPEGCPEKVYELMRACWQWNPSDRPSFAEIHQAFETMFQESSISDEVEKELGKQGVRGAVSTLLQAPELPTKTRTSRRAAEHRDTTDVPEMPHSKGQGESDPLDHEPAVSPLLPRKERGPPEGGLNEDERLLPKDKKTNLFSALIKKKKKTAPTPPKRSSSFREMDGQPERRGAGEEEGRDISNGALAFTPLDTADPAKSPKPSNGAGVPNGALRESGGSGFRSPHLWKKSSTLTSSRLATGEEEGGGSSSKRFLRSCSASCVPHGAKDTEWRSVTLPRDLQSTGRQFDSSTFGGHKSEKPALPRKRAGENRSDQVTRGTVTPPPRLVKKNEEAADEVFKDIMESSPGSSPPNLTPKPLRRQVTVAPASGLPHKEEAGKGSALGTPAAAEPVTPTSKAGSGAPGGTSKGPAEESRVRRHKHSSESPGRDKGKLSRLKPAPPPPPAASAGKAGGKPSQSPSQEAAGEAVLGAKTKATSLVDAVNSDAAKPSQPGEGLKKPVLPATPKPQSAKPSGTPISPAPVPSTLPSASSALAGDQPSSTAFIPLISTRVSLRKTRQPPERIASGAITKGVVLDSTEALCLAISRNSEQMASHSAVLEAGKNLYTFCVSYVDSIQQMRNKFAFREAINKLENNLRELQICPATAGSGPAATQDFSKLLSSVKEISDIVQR

`CC(C)[C@H](CO)Nc1nc(Nc2cc(N)cc(Cl)c2)c2ncn(C(C)C)c2n1`: the residual activity in assay [1] was determined as 75%; in assay [2] it was 15%; in assay [3], 62%; in assay [4], 8%; in assay [5], 70%; in [6], 47%. Besides, the residual activity is 14% in [7]; 2% in assay [8]; 91% in assay [9]; 52% in assay [10]; 80% in [11]; 20% in assay [12]. Further, the residual activity in assay [13] amounted to 96%; in [14], 83%; in assay [15], 48%; in assay [16], 5%.
For the molecule `O=C1Nc2ccccc2/C1=C\c1c(Cl)[nH]c2ccccc12`, the residual activity is 70% in assay [17]; 59% in [8]; 58% in assay [12]; 54% in assay [14]; 80% in [16].
For the molecule `Oc1cccc(-c2nc(N3CCOCC3)c3oc4ncccc4c3n2)c1`, the residual activity in [8] turned out to be 92%; in assay [12], 86%.
Consider `CN([C@@H](Cc1ccc(OS(=O)(=O)c2cccc3cnccc23)cc1)C(=O)N1CCN(c2ccccc2)CC1)S(=O)(=O)c1cccc2cnccc12`, for which the residual activity in assay [2] is 86%; in assay [15] it was 100%; in assay [16] it was 86%; in assay [18], 98%; in assay [19] it was 81%.
Turning to `O=c1cc(N2CCOCC2)oc2c(-c3ccccc3)cccc12`, the residual activity in assay [13] and in [14] was 101% throughout.
In the case of `Cc1cc(C)c(/C=C2\C(=O)Nc3ccccc32)[nH]1`, the residual activity came out at 6% in assay [7]; 0% in [8]; 31% in assay [11]; 21% in [12]; 103% in assay [13]; 104% in assay [14]. For the same molecule, the figures for the residual activity in assay [18] and in [19] were 65% and 32%, respectively.
Consider `CCN1/C(=C/C(C)=O)Sc2ccc(OC)cc21`, for which the residual activity worked out at 79% in assay [2]; 81% in assay [4]; 122% in assay [8]; 77% in assay [11]; 75% in assay [12].
`CCCC(=O)Oc1ccc2[nH]c(C(=O)c3cc4ccccc4[nH]3)cc2c1`: the residual activity came out at 102% in [1]; 96% in assay [2]; 71% in assay [5]; 124% in [7]; 47% in [8]; 104% in [9]. Moreover, the residual activity amounted to 84% in [10]; 81% in [11]; 80% in assay [12]; 101% in assay [13]; 107% in [14]; 94% in assay [15]. Moreover, the residual activity in [18] worked out at 70%; in assay [19], 64%.
For the molecule `O=C(c1cc2cc(O)ccc2[nH]1)c1cc2cc(O)ccc2[nH]1`, the residual activity was 11% in assay [1]; -6% in assay [2]; 27% in assay [3]; 4% in [4]; 23% in assay [5]; 6% in assay [6]. Moreover, the residual activity in assay [7] was 9%; in [8], -1%; in assay [9] it was 61%; in [10], 24%; in [11] it was 50%; in assay [12], 15%. Moreover, the residual activity was found to be 78% in [15], 34% in assay [16], 6% in assay [18] and 1% in assay [19].
Regarding `CC(C)(C)c1nc2c3ccc(F)cc3c3c(=O)[nH]ccc3c2[nH]1`, the residual activity in assay [17] is 35%; in assay [4], 100%; in assay [5], 13%; in [6], 25%; in [7], 1%; in assay [8], -1%. The residual activity was found to be 11% in [9]; 7% in assay [10]; 40% in [11]; 59% in assay [12]; 71% in [15]; 59% in assay [16].
With `COc1ccc2c(c1)c(C1=C(c3c[nH]c4ccccc34)C(=O)NC1=O)cn2CCCN(C)C`, the residual activity worked out at 107% in assay [1]; 114% in assay [2]; 113% in assay [3]; 74% in assay [4]; 100% in assay [5]; 97% in [6]. Besides, the residual activity in [7] was found to be 39%; in assay [8], 7%; in assay [10] it was 59%; in assay [12], 40%; in [13] it was 98%; in assay [14], 82%. Besides, the residual activity in [18] amounted to 57%; in assay [19] it was 7%.
